RPL19A TOR yeast: yeast TOR pathway RPL19A-GFP modulation; hit rate 0.3% among 330,000; percent response vs DMSO, % at 10 µM; S. cerevisiae RPL19A-GFP strain, flow cytometry, 3 h; hits give low values;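 active = percent response vs DMSO below 50%; inconclusive = fewer than 70 events counted for the yeast strain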;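 also: median channel GFP fluorescence of the barcoded RPL19A-GFP strain; ratio of sample median GFP to plate DMSO average so 100% = DMSO; lower means less RPL19A-GFP as with rapamycin TOR inhibition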
CIT2-GFP yeast: modulators of TOR pathway CIT2-GFP in S. cerevisiae; S. cerevisiae CIT2-GFP strain, flow cytometry, 3 h; 100 means same as DMSO wells; GFP response vs DMSO, % at 10 µM; hit rate 0.065% among 320,000;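 active = GFP response relative to DMSO above a set limit, near the screen mean plus 3 SD, cut at about 150% in these data; inconclusive = Fewer than 70 cells measured for a yeast strain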;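 also: ratio of well median GFP fluorescence to mean of DMSO wells on the plate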
AGP1-GFP MLPCN: modulators of TOR pathway AGP1-GFP in S. cerevisiae. S. cerevisiae AGP1-GFP multiplex flow cytometry, 3 h; GFP as percent of DMSO wells. GFP response vs DMSO, % at 10 µM. hit rate 0.02% among 320,000. AID 2066;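 active = GFP response relative to DMSO above a set limit, near screen average plus 3 SD, cut at about 150% in these data; inconclusive = fewer than 70 cells counted for the yeast strain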;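 also: median GFP channel fluorescence of the gated AGP1 strain per well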
MEP2 TOR yeast: alters MEP2-GFP fluorescence in TOR pathway yeast screen; GFP response vs DMSO, % at 10 µM; hit rate 0.51% among 330,000; S. cerevisiae MEP2-GFP strain, flow cytometry GFP, 3 h; 100% = DMSO control level;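 active = GFP response versus DMSO above a set limit, roughly screen mean plus 3 SD, cut at about 180% in these data; inconclusive = fewer than 70 cells counted for a yeast strain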;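 also: median GFP fluorescence of the barcode-gated MEP2-GFP cells per well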
LAP4-GFP MLPCN: modulators of TOR pathway LAP4-GFP in S. cerevisiae | S. cerevisiae LAP4-GFP multiplex, flow cytometry GFP, 3 h; median GFP as percent of DMSO wells | GFP response vs DMSO, % at 10 µM | hit rate 0.34% among 320,000 | AID 2023;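 active = GFP response vs DMSO above a set limit, about the screen mean plus 3 SD, cut at about 150% in these data; inconclusive = under 70 cell events counted for the yeast strain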
* = called active by the depositor; ? = inconclusive; · = no result given; + = active, no number; [ ] = dose if it differs, or a comment. Compounds with a hit are over-represented: about 0.93% of the library has one in this group of screens.

SMILES	RPL19A TOR yeast	CIT2-GFP yeast	AGP1-GFP MLPCN	MEP2 TOR yeast	LAP4-GFP MLPCN
COc1cccc2c1Oc1ncccc1N(C(=O)CCC(=O)NCc1cccc(C)c1)C2	38*	103	15	148	89
O=C(Nc1ccc(F)cc1)c1csc(Cc2ccccc2)n1	94	94	92	91	90
CCN1CCN(C(CNS(=O)(=O)c2ccccc2)c2cccnc2)CC1 (stereo unspecified)	104	108	99	118	101
CCc1ccc2[nH]c(C(=O)Nc3ccc(C)c(F)c3)cc2c1	102	93	91	105	88
Cc1ccc(/C=N/NC(=O)c2ccccn2)s1	81	110	106	200*	140
CCc1nnc(NC(=O)COc2ccc3ccccc3c2)s1	48*[may fluoresce violet]	?	13	221*[may fluoresce violet]	69
COc1ccc(CNC(=O)C2CC(c3cc(C(F)(F)F)cc(C(F)(F)F)c3)=NO2)cc1 (stereo unspecified)	90	88	83	86	121
CCOc1ccc(OCC)c(NC(=O)c2[nH]c(C)c(C(C)=O)c2C)c1	41*[may fluoresce violet]	?	?	368*[may fluoresce violet]	101
CCOc1ccc(CN(C)c2nc(-c3cccnc3)nc3ccccc23)cc1OC	48*[may fluoresce violet]	?	?	259*[may fluoresce violet]	84
Cc1ccccc1C(=O)NC(=S)NCc1cccnc1	94	91	91	95	94
CC(=O)Nc1ccc(S(=O)(=O)N2CCN(C)CC2)cc1	58	?	15	210*[may fluoresce violet]	86
Nc1ccc2nc(-c3ccc(-c4nc5ccc(N)cc5[nH]4)cc3)[nH]c2c1	121	84	34	120	151*
O=C(Cc1cccc2ccccc12)NCCOc1ccccc1F	94	85	100	96	107
COC(=O)N/N=C/c1ccc(OS(=O)(=O)c2ccc(C)cc2)c(OC)c1	99	102	101	97	107
CCOC(=O)N1C(=O)[C@](CC)(c2ccccc2)N1C(=O)OCC	91	99	91	94	108
CCc1cc(=O)oc2c(CN3CCCC3)c(O)c(Cl)cc12	33*	94	68	248*	83
CCN(CC)S(=O)(=O)c1ccc(N/N=C/c2cc(OC)c(OC)cc2OC)nc1	68	?	22	201*[may fluoresce violet]	88
CCOC(=O)C1=C(C)N(c2ccc(C)cc2)C(=O)/C1=C\c1ccc(O)c(OC)c1	100	95	106	105	112
CCCCNC(=O)c1cc2c(=O)n3cccc(C)c3nc2n(CCN2CCOCC2)c1=N	43*[may fluoresce violet]	?	?	231*[may fluoresce violet]	75
Clc1ccc(C2=NNC(=NCc3ccccc3)SC2)cc1	94	97	33	222*	85
COC(=O)c1cccc(NC(=O)COC(=O)CSc2nc(C)cc(C)n2)c1	95	100	95	101	99
O=C1c2ccccc2CCC12N=NCC2c1ccccc1 (stereo unspecified)	14*[may fluoresce violet]	?	?	246*[may fluoresce violet]	133
CC(C)(C)C1CCC(C(=O)OCC(=O)Nc2ccc3[nH]c(=O)[nH]c3c2)CC1 (stereo unspecified)	99	99	92	98	83
Cc1ccc(S(=O)(=O)c2cc3c(=O)n4ccccc4nc3n(CCc3ccccc3)c2=N)cc1	43*[may fluoresce violet]	?	?	217*[may fluoresce violet]	85
O=C(c1ccc(Cl)cc1[N+](=O)[O-])N1CCOCC1	100	105	102	110	104
SMILES	RPL19A TOR yeast	CIT2-GFP yeast	AGP1-GFP MLPCN	MEP2 TOR yeast	LAP4-GFP MLPCN
Cc1csc(Nc2cccc3ccccc23)n1	100	97	91	96	98
O=C(NCCc1ccccc1)C(c1ccccc1)N(C(=O)c1csnn1)C1CC1 (stereo unspecified)	102	103	108	110	110
COc1ccc(C(c2nnnn2CC2CCCO2)N2CCN(c3ccccc3)CC2)cc1 (stereo unspecified)	·	?	31	242*[may fluoresce violet]	93
CC(C)(C)NC(=O)CN(C(=O)CCC(=O)Nc1nccs1)c1ccc(F)cc1	96	116	85	272*	110
CC(=O)c1cccc(NC(=S)NCCC2=CCCCC2)c1	104	112	111	115	107
COc1ccc(-c2cc(=O)[nH]c(N3CCN(Cc4ccccc4)CC3)n2)cc1	102	96	98	107	95
COc1ccc(NC(=O)COc2ccc(C(=O)NC3CCCc4ccccc43)cc2OC)cc1 (stereo unspecified)	108	106	103	106	93
Cc1cccc(NC(=O)CN2C(=O)N/C(=C\c3ccc(-c4cccc(C(=O)O)c4)o3)C2=O)c1	43*[may fluoresce violet]	?	?	215*[may fluoresce violet]	84
Cc1ccc(N(C(=O)CNC(=O)c2ccco2)C(C(=O)NC2CCCC2)c2cccnc2)cc1C (stereo unspecified)	87	98	118	195*	186*
CCN(CC)S(=O)(=O)c1ccc(O)c(C(=O)OCC(=O)NC2CCCC2)c1	84	111	116	185*	138
COc1ccc(CCC(=O)Nc2nccs2)cc1OC	47*[may fluoresce violet]	?	22	198*[may fluoresce violet]	94
CC1CCN(C(=O)CSc2nc3c(c(=O)n(C)c(=O)n3C)n2C)CC1	93	88	94	104	99
CCc1c(C)nc(N)c(C#N)c1-c1ccccc1	93	100	98	98	101
CCOC(=O)N1CCN(C(=O)CCc2nc3sc4c(c3c(=O)[nH]2)CCCC4)CC1	34*[may fluoresce violet]	?	?	?	?
CCN1CCN(c2cc(C)c3cc(NC(=O)c4ccc(OC)c(OC)c4)ccc3n2)CC1	101	98	97	99	102
COc1ccc(N(C)C(=O)Cc2c(C(=O)O)n(C)c3ccccc23)cc1	97	88	90	97	96
COc1ccccc1NC(=O)C(=O)NNC(=O)COc1ccc2ccccc2c1	103	100	97	101	93
Oc1ccccc1N=N/C(=N/Nc1ccccc1O)c1ccccc1	100	99	91	100	130
C[C@]12CC[C@H]3C(=CCc4cc(O)ccc43)[C@@H]1CCC2=O	103	78	88	105	157*
O=[N+]([O-])c1cc([N+](=O)[O-])c2cc3ccccc3nc2c1	101	96	97	105	189*
CC1CCN(c2nc3c(=O)[nH]c(N)nc3n2[C@@H]2O[C@H](CO)[C@@H](O)[C@H]2O)CC1	86	?	?	+[may fluoresce violet]	99
Cc1cccc(C)c1OCC(O)CNC(C)c1ccccc1 (stereo unspecified)	104	106	101	108	92
CCCCC(=O)Nc1nn(C)c2nc3c(C)cccc3cc12	42*[may fluoresce violet]	?	?	359*[may fluoresce violet]	97
O=C(c1ccccc1)N1CCCCC(Sc2nnnn2-c2ccccc2)C1=O (stereo unspecified)	103	60	72	93	89
S=C(Nc1ccc(Cl)cc1)Nc1ccc2cn[nH]c2c1	95	65	74	85	169*
CCCCNc1c(-c2ccc(OC)c(SC3CCCCC3)c2)nc2cnccn12	94	85	92	94	99

Screens deposited in PubChem by NMMLSC.
